Screening data from PubChem.
Not all results are given here.
aSyn UTR act – Activators working through SNCA 5'UTR binding (MLPCN); activity score, % (tested at 7.5 µM), hits read low; alpha-synuclein 5'UTR reporter, activators screen; 300,000 tested, 7.1% active; AID 1814; in the data active = activity score below about -60%
Of the large screens only hits and unclear results are named; the others gave an inactive call.

Cc1ccc2c3c([nH]c2c1C)-c1nonc1CC3	aSyn UTR act -107.3
Cn1ncc([N+](=O)[O-])c1C(=O)Nc1ccc(-c2nc3ccccc3o2)cc1	aSyn UTR act -129.5
COc1ccc2c(c1)CC/C(=C\c1ccc(C)o1)C2=O	aSyn UTR act -170
NC(=O)c1cc2ccccc2o/c1=N/NC(=O)c1cccs1	aSyn UTR act -63
Brc1ccc2nc(-c3c[nH]c4ccccc34)cn2c1	aSyn UTR act -163.9
O=C(Nc1ccon1)c1cc2c(s1)CCCCCC2	aSyn UTR act -167
CCCCCOc1ccc(Cl)cc1CN1CCOCC1	aSyn UTR act -78
CCCOc1ccc(-c2cc(C(=O)NCC3CCCO3)c3ccccc3n2)cc1 (configuration not stated)	aSyn UTR act -73
CS(=O)(=O)c1nc(-c2ccco2)cc(C(F)(F)F)n1	aSyn UTR act -75.6
O=c1c(Cl)c(NCCCO)cnn1-c1nc2ccccc2[nH]1	aSyn UTR act -232
c1ccc2nc(-c3ccc(N4CCOCC4)cc3)ccc2c1	none
COc1cccc(-c2nc(=S)c3c(n2Cc2ccco2)CCCC3)c1	aSyn UTR act -88.9
CN(C(=O)c1ccco1)c1nnc(C23CC4CC(CC(C4)C2)C3)s1	aSyn UTR act -144
O=C(N/N=C/c1ccc(F)cc1)c1ccccc1	aSyn UTR act -151.7
COc1ccc(N=c2sc3ccccc3n2C)cc1	aSyn UTR act -172
Nc1c(C(=O)c2ccccc2)oc2ccc([N+](=O)[O-])cc12	aSyn UTR act -110
OCCN(Cc1ccccc1)CC(O)COc1ccc(-c2ccccc2)cc1 (configuration not stated)	aSyn UTR act -96.5
Cc1ccnc(N=Cc2nc(-c3ccccc3Br)oc2O)c1	aSyn UTR act -102
CCN(CCn1cccn1)C(=O)CCc1nnc(CCCc2ccccc2)o1	aSyn UTR act -122
O=C(c1ccc(Cl)cc1)C(CN1CCCC1)c1ccccc1 (configuration not stated)	aSyn UTR act -155.3
CN(C(=O)c1ccc(S(=O)(=O)c2cccc(Cl)c2)c([N+](=O)[O-])c1)C1CCCCC1	aSyn UTR act -86
O=c1c2ccccc2cnn1-c1nc2ccccc2[nH]1	none
CN(Cc1nc(-c2ccccc2)no1)C1CCOCC1	aSyn UTR act -98
Cc1nc(-c2ccccc2)sc1C(=O)Nc1ccccc1F	aSyn UTR act -66
O=C(Nc1ccc(Cl)cc1)c1ccc2ncsc2c1	aSyn UTR act -227
Clc1ccc(-c2csc(N/N=C\c3cccnc3)n2)cc1	aSyn UTR act -77
CN=c1scc(-c2ccc(OC)cc2)n1/N=C(\C)c1cccnc1	aSyn UTR act -156.0
Cc1ccc(S(=O)(=O)Nc2cc(Cl)c(O)c3ncccc23)cc1	none
COc1ccc(-c2nsc3c(N4CCN(S(=O)(=O)c5ccccc5F)CC4)ncnc23)cc1	aSyn UTR act -69.3
S=C(NCc1ccc(Cl)c(Cl)c1)Nc1ccc2c(c1)OCO2	aSyn UTR act -110
CN(CC(=O)Nc1ccccc1Br)C(=O)c1cc2c(s1)CCCCC2	aSyn UTR act -121
COc1ccc2c(c1)c(C(=O)N/N=C/c1ccc(Br)cc1)c(C)n2C	aSyn UTR act -116
CC(=O)Oc1ccc2c(=O)c(-c3ccccc3)coc2c1	aSyn UTR act -146
COC(=O)c1cnn(-c2cc(Oc3cccc(C)c3)ncn2)c1N	aSyn UTR act -138
C/C(=N/NC(=O)c1ccoc1C)c1cccc(NC(=O)C2CC2)c1	aSyn UTR act -115
O=C(/C=C/c1cccc(Oc2ccccc2)c1)N1CCOCC1	aSyn UTR act -94.6
COc1ccc(C(=O)NCCc2c[nH]c3ccccc23)cc1	aSyn UTR act -184
O=C(COc1ccc(F)cc1)c1c(O)cc(O)cc1O	aSyn UTR act -79
Cc1nnc(NC(=O)c2ccc(S(=O)(=O)C(F)F)cc2)s1	aSyn UTR act -78
CCCOc1ncnc2c1[nH]c1ccc(C)cc12	aSyn UTR act -92
COc1cc2c(cc1NC(=O)Nc1ccc(F)cc1)oc1ccccc12	aSyn UTR act -95
CC(=O)c1c(C)[nH]c(C(=O)Nc2nc(C)cs2)c1C	none
CC(C)NC(=O)c1ccc2c3n(nc2c1)-c1ccccc1CO3	none
CCOc1ccc(C(=O)Nc2ccc(Cl)cn2)cc1Cl	aSyn UTR act -182
Cc1ccnc(NC(=O)c2ccc(S(=O)(=O)N3CCCCCC3)cc2)c1	aSyn UTR act -119
COc1ccc(C(C)NC(=O)Nc2ccc(C(C)=O)cc2)cc1OC (configuration not stated)	aSyn UTR act -100
c1ccc(Sc2ncnc3c2oc2ccccc23)cc1	aSyn UTR act -180
COc1cc2ccccc2cc1C(=O)Nc1ccc(Cc2ccncc2)cc1	aSyn UTR act -129
c1ccc2c(c1)CCN(c1nc3cc4c(cc3s1)OCCO4)C2	none
Cc1cccc(/C=N/NC(=O)c2ccc(Br)cc2)c1	aSyn UTR act -90.0
Cc1cc(C)n(-c2ncc(-c3ccccc3)nn2)n1	aSyn UTR act -69
Cc1ccnc(NC(=O)CNC(=O)c2sc3ccccc3c2Cl)c1	aSyn UTR act -216
C=CCn1c(NC(=O)c2ccc(C)cc2)nc2ccccc21	aSyn UTR act -111
Fc1ccc(CSc2nnc(-c3ccccn3)o2)cc1	aSyn UTR act -196.1
O=C(c1cc([N+](=O)[O-])ccc1N1CCCCC1)N1CCc2ccccc21	none
COc1ccc(NC(=O)Nc2ccccc2F)c(C)c1	aSyn UTR act -98
CCN(CC)C(=S)SCC(=O)c1ccccc1	aSyn UTR act -165.0
O=C(NNC(=S)Nc1ccc(Cl)cc1)c1ccccc1	aSyn UTR act -87
Cc1ccc(-c2cc(C(=O)N/N=C/c3c(C)nn(C)c3C)c3ccccc3n2)cc1C	aSyn UTR act -73
Cc1ccn2c(CN3CCOCC3)c(-c3ccccc3)nc2c1	aSyn UTR act -126
C/C(=N\OCc1nc2ccccc2c(=O)n1/N=C/c1cc([N+](=O)[O-])ccc1O)c1ccccc1	aSyn UTR act -62
COc1ccc(OCCSc2nc(N)cc(N)n2)cc1	aSyn UTR act -102.9
O=C1CCCCC1Sc1nnc(Nc2ccccc2)s1 (configuration not stated)	aSyn UTR act -127
S=C(NCC1CCCO1)Nc1ccc(Cl)c(Cl)c1 (configuration not stated)	aSyn UTR act -86
COc1cnn(-c2ccc(Br)cc2)c(=O)c1SCc1ccccc1	aSyn UTR act -70.7
O=c1cc(-c2ccccc2)[nH]c2ccc(F)cc12	none
Cc1ccc(NC(=O)Nc2cnccn2)cc1C	aSyn UTR act -68.1
CCCCNC(=O)C1CCN(Cc2ccc(OCc3ccccc3)cc2)CC1	aSyn UTR act -219
COc1ccc(C(=O)Nc2ccccc2C(=O)Nc2ccccn2)cc1	aSyn UTR act -104.4
Cn1c(=N)n(CC(=O)c2cccs2)c2ccccc21	aSyn UTR act -92.1
O=C(Nc1ccc(N2CCCC2)c(Cl)c1)c1cccs1	aSyn UTR act -114
COc1ccc(C)c2sc(NC(=O)C3=COCCO3)nc12	aSyn UTR act -76.6
COc1ccc(C(=O)CSc2nnn(-c3cccc(NC(C)=O)c3)n2)cc1	aSyn UTR act -119
C(/C=C/c1ccccc1)=N/N1CCN(c2ccccc2)CC1	aSyn UTR act -136.4
Cc1cccc(Cc2nnc(CCC(=O)N(C)CCc3ccccc3)o2)c1	aSyn UTR act -137
O=C(CCCC(=O)c1ccc(F)cc1)c1ccc(F)cc1	aSyn UTR act -118
c1ccc(-c2cnc(-c3ccccc3)nc2)cc1	aSyn UTR act -66.4
Cc1ccc(NC(=O)c2cc(=O)c3ccccc3o2)c(C)c1	aSyn UTR act -96
Cc1cccc(NC(=O)c2ccc(NCC3CCCO3)c([N+](=O)[O-])c2)c1 (configuration not stated)	aSyn UTR act -64
NS(=O)(=O)c1ccc2nc(NC(=O)Nc3ccc(F)cc3)sc2c1	aSyn UTR act -97.5
